RGS4 inhibitor: inhibitors of human regulator of G protein signaling 4. Transcreener GDP fluorescence polarization, RGS4-accelerated GTP hydrolysis. Potency, µM (series often up to 114 µM), for the others: at the highest dose activity change, negative = inhibition, usual class: inhibitors. 0.039% of 390,000 active. AID 504845; active = well fitted inhibition curve with a large enough effect; inconclusive = small, poorly fitted or top-dose-only effect; inactive = no such curve, though single readings can be large or run the other way; also: potency is read from the fitted curve at half-maximal effect; % is scaled to controls: 0 for no effect and ±100 for the full control effect; nearly all actives have a fitted effect of over 75% in size
Target sequence (P49798 whole entry, looked up): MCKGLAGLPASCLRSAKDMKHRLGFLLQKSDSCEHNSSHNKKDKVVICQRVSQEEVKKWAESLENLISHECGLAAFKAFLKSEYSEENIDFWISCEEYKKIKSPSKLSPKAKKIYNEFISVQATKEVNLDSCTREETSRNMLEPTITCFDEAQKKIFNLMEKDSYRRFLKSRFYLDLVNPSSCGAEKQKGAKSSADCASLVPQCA
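MLSMR compounds (23 nl, pin-transferred) preincubated 10 min at room temperature with a 500nM (2x) first reagent, then RGS4 at 900nM (2x) plus Transcreener GDP mix added; fluorescence polarization (620/688 nm) read before and after 90 min at 30 °C.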
D3 ag: D3 dopamine receptor (human) agonism; P35462; D3R DiscoveRx beta-arrestin cells, luminescence, 90 min; max activation, %; 0.58% of 410,000 active; in the data active = max activation above about 30%; also: 0% is about no effect
Target sequence (P35462 whole entry, looked up): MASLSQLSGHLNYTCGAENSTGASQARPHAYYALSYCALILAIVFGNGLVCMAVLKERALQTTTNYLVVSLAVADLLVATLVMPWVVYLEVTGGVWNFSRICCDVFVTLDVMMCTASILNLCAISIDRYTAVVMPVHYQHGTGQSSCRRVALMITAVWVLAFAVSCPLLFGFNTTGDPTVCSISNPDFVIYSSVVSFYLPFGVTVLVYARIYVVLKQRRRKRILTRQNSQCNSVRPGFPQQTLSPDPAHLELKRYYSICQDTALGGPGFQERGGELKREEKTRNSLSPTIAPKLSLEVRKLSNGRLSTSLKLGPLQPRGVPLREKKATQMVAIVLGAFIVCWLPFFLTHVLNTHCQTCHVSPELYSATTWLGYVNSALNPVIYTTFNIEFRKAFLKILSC
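Agonist-mode cell screen: cells plated at 1500/well and incubated overnight at 37 °C, then exposed to library compounds for 90 min at 37 °C. Detection reagent was added for 30–60 min at room temperature, and luminescence was read.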
DRD3 antagonist: D3 dopamine receptor (human) antagonism; D3R cells, DiscoveRx beta-arrestin luminescence, antagonist mode; stronger effect = lower value; max response, negative = inhibition, %; 2.5% of 360,000 active; in the data active = max response below about -50%; inconclusive = no clear call, values can overlap the other calls; also: % is scaled to controls: 0 for no effect and ±100 for the full control effect
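Cells plated overnight at 1500 cells/well, then exposed to library compounds with dopamine controls for 90 minutes at 37 degrees C. DiscoveRx reagent added for 30–60 minutes at room temperature; luminescence read, quantitative HTS format.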
PI4K2A inh: blocks human PI4K2A kinase activity; Q9BTU6; purified PI4K2A, ADP-Glo luminescence, 1 h; stronger effect = lower value; activity change, negative = inhibition, % at 76.9 µM; 0.13% of 420,000 active; AID 1346378; in the data active = activity change below about -50%; inconclusive = mostly about -30% to -49%;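 also: -100% = wells without enzyme as full effect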
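PI4K2A activity was measured by ADP-Glo luminescence: enzyme (4 ug/mL stock) and phosphatidylinositol (1.2 mM stock) in Tris pH 7.5/MgCl2/EGTA/Triton X-100 buffer were reacted with ATP (300 microM stock) for one hour at ambient temperature.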
LDHA inh: blocks human lactate dehydrogenase A; P00338; purified LDHA, NADH/diaphorase-resazurin fluorescence; stronger effect = lower value; activity change, % (values are at about 110 or 230 µM); 0.15% of 480,000 active; in the data active = activity change below about -30%; inconclusive = mostly about -25% to -30%;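 also: plate controls were DMSO wells for no effect and wells without enzyme for full effect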
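LDH5 2 nM; NADH 0.06 mM, pyruvate 0.2 mM; 200 mM Tris pH 7.4, EDTA, Tween-20; 5 min RT. Detection: diaphorase 0.133 mg/mL + resazurin 37 µM, fluorescence ex540/em590 at 0 and 20 min; normalized to enzyme-free and DMSO wells.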
pAkt inh: inhibitors of Akt phosphorylation. Neuro2A IGF-stimulated pAkt S473 HTRF, 20 min; stronger effect = lower value. activity change, % for hits at 50 µM. 0.32% of 360,000 active. AID 651550; in the data active = activity change below about -80%; inconclusive = mostly about -51% to -80%; also: % is scaled to controls: 0 for no effect and ±100 for the full control effect
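Single-point screen (50 µM final compound) in Neuro2A cells stimulated 20 min with 6 nM IGF at 37 deg C. After lysis, Ser473-phosphorylated Akt read by HTRF (ex 330 nm, em 615/665 nm) as the 665/615 ratio.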
* marks the source's active call; other numbers are inactive results; i = inactive; ? = inconclusive; nt = no result shown; [ ] = dose if it differs, or a comment. A selection: hits, their analogues and other compounds. The true share with any hit is near 2.8%.

SMILES	RGS4 inhibitor	D3 ag	DRD3 antagonist	PI4K2A inh	LDHA inh	pAkt inh
O=C(COC(=O)c1c[nH]c2ccccc12)Nc1ccc(N2CCOCC2)cc1	nt	nt	nt	nt	0.1	nt
CCN(CC(=O)Nc1ccc(NC(C)=O)cc1)Cc1nc2ccccc2o1	nt	nt	nt	nt	-12.0	nt
COc1ccc(Cl)cc1NS(=O)(=O)c1cccc(C(=O)NCC(c2ccco2)N(C)C)c1 (configuration not stated)	-16.0%	-12.5	-81.8*	4.6	2.0	i
CCC(=O)Oc1ccc2c(=O)c(-c3ccc(Cl)cc3)coc2c1	nt	nt	nt	nt	0.6	nt
CC(=O)c1ccc(OCCCN2CCCCC2)cc1	3.1%	-4.7	-71.8*	1.1	-32.2*	i
S=C(NC1CCCCC1)NC1CC2CCC(C1)N2Cc1ccccc1 (configuration not stated)	-10.5%	-17.9	-78.5*	-0.9	-7.6	i
Cc1cccc(C(=O)NC(C)c2ccc(-c3ccccc3)cc2)c1 (configuration not stated)	nt	nt	nt	nt	0.4	nt
COc1ccc2cnn(CC(=O)Nc3ccc(Cl)cc3)c(=O)c2c1OC	nt	nt	nt	nt	0.1	nt
Cc1ccccc1CS(=O)(=O)c1ncc(Cl)c(C(=O)Nc2ccc(F)cc2)n1	-3.6%	-2.2	-83.9*	-6.3	-4.8	nt
CN1CCN(Cc2cc(=O)oc3ccc(Cl)cc23)CC1	-11.3%	-4.4	0.0	-5.2	-7.3	-103.7%*
CCn1c(SCc2ccc(C(=O)Nc3nccs3)cc2)nnc1-c1ccc(NC(C)=O)cc1	6.9%	3.8	0.0	0.9	-2.8	-107.4%*
Cc1ccc(-c2nc3c(c(=O)[nH]c(=O)n3Cc3ccccc3)n2Cc2ccccc2)o1	?	-3.5	3.6	1.6	-1.6	i
CN(CCOC(=O)c1ccccc1Br)C(C)(C)C	nt	nt	nt	nt	9.9	nt
Cc1c(Cl)cccc1N=Cc1ccc([N+](=O)[O-])s1	-35.0%	-29.3	-50.8*	-21.6	42.7	i
CC(=O)/C=C1\C(=O)N(C)c2ccccc21	18.9µM*	nt	nt	-16.5	nt	nt
CNCCCNC(=O)c1ccc(/C=N/O)nc1	7.8%	-3.1	1.2	6.2	0.3	i
Cc1[nH]c2ccccc2c(=O)c1CN(C)Cc1ccccc1	3.3%	-3.1	-63.1*	-4.8	-1.3	i
O=C(Cc1ccccc1F)NC1CCC(c2ccccc2)CC1 (configuration not stated)	nt	nt	nt	nt	5.2	nt
CCN(CC)S(=O)(=O)c1cc(C(=O)Nc2nncs2)c(Cl)cc1Cl	4.5%	-10.2	-7.9	-2.7	-2.3	i
COc1ccc(NC(=S)N(CCCN2CCCC(C)C2)Cc2cccs2)cc1 (configuration not stated)	13.0%	-20.8	-81.8*	-2.4	-8.2	i
c1ccc(CSc2ccc(-c3ccccn3)nn2)cc1	11.7%	-0.3	5.9	-4.9	-9.0	i
O=C(NC1CCN(Cc2ccccc2)CC1)C12CC3CC(CC(C3)C1)C2	4.3%	-9.3	-87.6*	1.5	-8.4	i
Cc1nc2cc(NC(=O)COc3cccc(Cl)c3)ccc2o1	nt	nt	nt	nt	-12.6	nt
CNC(=O)COC(=O)c1[nH]c(C)c(C(C)=O)c1C	35.7%	-3.2	-79.1*	6.3	-12.2	i
COc1cccc2sc3cc(C#CC4(O)CCCCC4)ccc3c(=O)c12	-25.7%	63.4*	203.2	-6.3	6.0	i
SMILES	RGS4 inhibitor	D3 ag	DRD3 antagonist	PI4K2A inh	LDHA inh	pAkt inh
O=C(C1CC(c2ccccc2O)=NO1)N1CCc2ccccc2C1 (configuration not stated)	16.3%	-1.9	-94.8*	3.2	3.3	i
CCOC(=O)N1CCN(C(=O)CSCC(=O)Nc2nc(-c3ccc(-c4ccccc4)cc3)cs2)CC1	-14.8%	55.8*	137.4	-0.5	-13.9	i
COc1cccc(N2CCN(CC(=O)Nc3ccccc3C(=O)NCCc3ccccc3)CC2)c1	-7.0%	33.8*	26.9	-1.1	-0.2	i
Cc1ccc(OCC(=O)Nc2ccc3c(c2)nc(CCN2CCC(C)CC2)n3C)cc1	-27.2%	-16.5	-54.2*	-0.5	3.0	i
COC(=O)[C@]1(Sc2ccc(C)cc2)CC(=O)N[C@@H]1c1ccco1	nt	-8.3	-69.3*	-9.1	-0.5	i
CC(=O)Nc1nc(C)c(C(C)=O)s1	-1.7%	-0.4	0.0	0.8	-2.0	-105.9%*
Cc1cccc[n+]1CC(=O)Nc1ccccc1	-8.5%	0.4	21.6	4.2	-7.2	i
Cc1ccccc1C(=O)NC1CC2CCC(C1)N2Cc1ccccc1 (configuration not stated)	4.5%	-17.4	-85.8*	0.0	-20.0	i
Brc1ccccc1-c1nc(-c2ccccn2)no1	nt	nt	nt	nt	-9.1	nt
Cc1ccc(NC(=O)N(CCCN2CCOCC2)Cc2cccs2)cc1C	20.4%	-10.5	-68.3*	0.7	-1.9	i
CNC(=O)c1ccccc1NC(=O)c1ccc(C)c(S(=O)(=O)N2CCCCC2)c1	-1.7%	1.3	20.0	-2.9	-3.3	-111.9%*
CCCNC(=O)C1(C)CCN(Cc2ccc3ccccc3c2Br)C1 (configuration not stated)	nt	-27.5	-51.4*	3.1	-5.2	i
CCOC(=O)c1sc(NC(=S)NC(=O)C2CCCC2)cc1C	-20.3%	8.8	6.8	-10.1	-2.7	i
NC(=O)c1ccc(NC(=O)CN2CCN(C(=O)c3ccco3)CC2)cc1	-10.1%[56.9 µM]	13.6	8.4	-3.1	-2.0	i
Cc1ccc([C@H]2C(C#N)=C(N)Oc3cc(C)oc(=O)c32)o1	-40.1%	5.3	4.9	-4.2	-0.3	i
COc1ccc(/C=N/N2CCN(Cc3ccc(C)cc3)CC2)cc1Br	-2.4%	-8.3	-91.7*	-3.1	-1.1	i
CN(CC(=O)NCCc1ccccc1)S(=O)(=O)c1ccc(Br)s1	23.5%	-30.0	-77.9*	-0.5	-4.4	i
N#CC1(C(=O)Nc2ccc(C(=O)Nc3ccccc3)cc2)CCCC1	nt	nt	nt	nt	4.2	nt
Cn1c(Cn2c(=O)sc3ccccc32)nnc1SCC(=O)NCc1ccccc1	-11.8%	-8.9	-63.2*	0.1	-8.0	i
Cc1nc2ccc(NS(=O)(=O)c3cccc([N+](=O)[O-])c3)cc2s1	16.7%	35.9*	19.9	1.7	4.7	i
COC(=O)c1ccc(OCCN2CCCCCC2)cc1	6.9%	-12.7	-27.4	0.2	-4.1	i
O=C(OCn1ncc(Cl)c(Cl)c1=O)c1ccc(C(F)(F)F)cc1	-30.3%	1.1	-85.3*	23.3	-15.7	i
O=C(NC1CCCCC1)N1CCC(c2nc3ccccc3[nH]2)CC1	12.2%	-1.8	10.7	0.5	-5.3	i
N#CCc1c(C#N)c(N)nc(N2CCN(Cc3ccc4c(c3)OCO4)CC2)c1C#N	?	-10.3	?	11.9	-1.8	i
Cc1cnc(CN(C)C(=O)c2ccc3oc(Cc4ccc(Cl)cc4)nc3c2)[nH]1	-13.3%	-5.5	-56.9*	9.0	-1.5	i

Screening data (PubChem)
